# Screening data deposited in PubChem BioAssay by NMMLSC.
# VLA-4 allo ag = enhancers of LDV-FITC binding to VLA-4 integrin, primary screen, Jurkat cells, flow cytometry; AID 528, 2006; Integrin alpha-4 (Homo sapiens), P13612; 24,000 tested, under 10 active; activation, % at 10 µM (by protocol);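 active means fluorescent ligand binding to cells raised by more than 40% of the manganese-induced maximum; inconclusive means compound's own fluorescence above 85% of the ligand control signal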;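 further: 0% = ligand binding without compound and 100% = manganese-stimulated maximal binding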
# FPRL1 binder = human FPRL1 ligands by binding competition, primary screen, cell-based, FPR counter-screen, flow cytometry; FPRL1-expressing cells, fluorescent ligand binding inhibition; actives 0.3% (n = 24,000); AID 441, 2006; N-formyl peptide receptor 2 (Homo sapiens), P25090; inhibition, % (no concentration beside the values);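 further: 0% = buffer alone and 100% = receptor blocker peptide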
# FPR binder = human FPR ligands by binding competition, primary screen, cell-based, FPRL1 counter-screen, flow cytometry | FPR-expressing cells, fluorescent ligand binding | inhibition, % (no concentration beside the values) | actives 0.74% (n = 24,000);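 further: 0% = buffer wells and 100% = receptor blocker peptide wells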
# Autofluor Jurkat = compound autofluorescence on Jurkat cells, primary screen, artefact control for VLA-4 allosteric ligand project, cell-based, flow cytometry; active compounds read high; 1 = vehicle-only cell background; actives 0.61% (n = 24,000); fluorescence ratio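 (tested at 10 µM compound in the well)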;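 active means fluorescence ratio above 2.44, which is 1 plus 3 SD of all ratios; inconclusive means signal too bright to measure linearly, ratio around 10 or more; inactive means fluorescence ratio below 2.44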;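 further: green fluorescence of cells measured with 488 nm excitation and 530 nm emission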
# VLA-4 antagonist = inhibitors of LDV-FITC binding to Mn2+-activated VLA-4, primary screen, Jurkat cells | inhibition, % at 10 µM (by protocol) | actives 0.2% (n = 24,000) | Integrin alpha-4 (Homo sapiens), P13612 | LDV-FITC binding with Mn2+, flow cytometry; 100% = Mn2+-driven binding gain fully reversed;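 active means inhibition above 50%; inconclusive means compound itself fluorescent, judged against control cell fluorescence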;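 further: 0% = Mn2+ stimulated cells lacking compound and 100% = ligand binding without Mn2+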
# Prostate diff = activators of LNCaP prostate cell differentiation, primary screen, flow cytometry side scatter. side scatter shift, % at 10 µM. 4 d. actives 0.56% (n = 24,000);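 active means side scatter shift above 30%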;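 further: androgen-responsive LNCaP prostate cancer cells in charcoal-stripped serum medium; percent of cells past a gate set so DMSO wells show 10% shift; higher shift means more granular cells and more differentiation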
# Active calls of the source: *; u = inconclusive. Hits are enriched below; roughly 2.4% of the tested compounds scored in any of these assays. Unless noted, no stated cut-off is given here; in the data, active means inhibition above about 30%; inconclusive means no clear call, values can overlap the other calls; inactive means below that.
SMILES,VLA-4 allo ag,FPRL1 binder,FPR binder,Autofluor Jurkat,VLA-4 antagonist,Prostate diff
Cc1nc2c(c(C)nn2-c2ccccc2)c(C)c1CCC(=O)N1CCC2(CC1)OCCO2,u,-7.3,-2.3,1.3,u,10.0
CC(C)[C@@]1(NC(=O)[C@@H]2C=C3c4cccc5[nH]cc(c45)C[C@H]3N(C)C2)O[C@@]2(O)[C@@H]3CCCN3C(=O)[C@H](Cc3ccccc3)N2C1=O,u,1.3,-4.2,3.51*,u,9.0
